Measured values published in PubChem BioAssay (EPA / NIEHS).
Results filed as inconclusive are left out. The source made the active and inactive calls. The calls were made as follows, unless noted: active = hit-call score of the fitted dose curve at least 0.9, where 1 is the maximum; inactive = score below 0.9.

Assays:
[1] = CCTE_Harrill_HTTr_CellCount_MCF7: CCTE's Cell Proliferation Assessment for the High-Throughput Transcriptomics (HTTr) Platform, Harrill Lab (AID 2284012; active = hit-call score of the fitted dose curve at least 0.9, where 1 is the maximum;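 also: count of Hoechst-stained nuclei per well by high-content imaging in MCF-7 cells; cells exposed to compound for six hours; intended direction is loss of nuclei count meaning fewer cells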)
Summary of the method: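 Chemicals in eight-point dilution series are added to MCF-7 cells for six hours, nuclei are stained with Hoechst and imaged, and per-well nuclei counts are fitted in both directions relative to DMSO controls.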

[2] = CCTE_Shafer_MEA_acute_burst_number: CCTE's Neural Acute Assay for Single-Electrode Bursts, Shafer Lab (AID 2284013)
Summary of the method: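 Primary rat cortical neurons on 16-electrode MEA wells, treated on DIV 13 or 15 with compound at 0.03-40 uM. Single-electrode burst count from 40-min recordings at 37 C before and after exposure; percent change from baseline per well, DMSO negative control.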

[3] = CCTE_Shafer_MEA_acute_burst_duration_mean: CCTE's Neural Acute Assay for Mean Burst Duration, Shafer Lab (AID 2284014);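 also: hits are decreases in mean burst duration relative to DMSO controls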
Summary of the method: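 Rat primary cortical neurons on 48-well MEA, treated at DIV 13 or 15 with 0.03-40 uM in at least 3 wells. Value is percent change in mean burst duration, comparing 40 min recordings at 37 C before and during exposure.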

[4] = CCTE_Shafer_MEA_acute_per_burst_spike_number_mean: CCTE's Neural Acute Assay for Average Number of Spikes Per Burst, Shafer Lab (AID 2284015);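 also: hits are decreases in mean spikes per burst versus baseline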
Summary of the method: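 We recorded spontaneous network firing of rat cortical neurons for 40 min before and 40 min during exposure to compound at 0.03-40 uM, at 37 C. Spikes were detected adaptively at 8x rms noise, and the change in average spikes per burst was fitted against DMSO.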

[5] = CCTE_Shafer_MEA_acute_interburst_interval_mean: CCTE's Neural Acute Assay for Mean Interburst Interval, Shafer Lab (AID 2284016);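 also: percent change of mean interburst interval versus each well's own pre-dose baseline; curves fitted for decrease in interburst interval relative to DMSO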
Summary of the method: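 MEA recording of spontaneous network bursting in primary rat cortical cultures; mean interburst interval was compared before and after a 40-min compound exposure (0.03-40 uM) and expressed as percent change, relative to DMSO.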

[6] = CCTE_Shafer_MEA_acute_burst_percentage_mean: CCTE's Neural Acute Assay for Percentage of Spikes in a Burst, Shafer Lab (AID 2284017);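 as to AC50: curve fitted for loss of signal so potency reflects decreased burst percentage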
Summary of the method: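 Compounds were tested at 0.03-40 uM on primary rat cortical neuron networks grown over microelectrodes, with at least three wells per compound. Spontaneous firing was recorded for 40 min before and 40 min after dosing, and the change in burst percentage was computed per well.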

[7] = CCTE_Shafer_MEA_acute_burst_percentage_std: CCTE's Neural Acute Assay for Standard Deviation of Burst Percentage, Shafer Lab (AID 2284018);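 also: fitted in the negative direction so actives lower burst percentage SD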
Summary of the method: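 Rat primary cortical neurons on 48-well MEAs, DIV 13 or 15, 37 C. 40-min baseline then 40-min recording with compound (0.03-40 uM); well-level SD of per-electrode burst spike percentage, expressed as percent change from baseline.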

[8] = CCTE_Shafer_MEA_acute_per_network_burst_spike_number_mean: CCTE's Neural Acute Assay for Average Number of Spikes in a Network Burst, Shafer Lab (AID 2284019);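 as to AC50: curve fitted for loss of signal so actives reduce spikes per network burst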
Summary of the method: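 Rat primary cortical neurons on 48-well MEA at DIV 13 or 15, 37 C; compounds 0.03-40 uM, at least three wells each. 40-min baseline then 40-min exposure recording; percent change in mean spikes per network burst.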

[9] = CCTE_Shafer_MEA_acute_per_network_burst_spike_number_std: CCTE's Neural Acute Assay for Standard Deviation of Number of Spikes in a Network Burst, Shafer Lab (AID 2284020);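 also: fitted for decrease in spike-number SD versus DMSO so actives lower it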
Summary of the method: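 Rat primary cortical neurons on 48-well MEA (16 electrodes/well), treated DIV 13 or 15 at 0.03-40 uM, ≥3 wells per compound. 40 min recordings at 37 C before and after dosing; value is percent change in network-burst spike-number SD, negative direction vs DMSO.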

[10] = CCTE_Shafer_MEA_acute_network_burst_percentage: CCTE's Neural Acute Assay for Percentage of Network Bursts, Shafer Lab (AID 2284022);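 also: curves fitted for loss so actives lower network burst percentage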
Summary of the method: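 On DIV 13 or 15, at least three wells of rat cortical neurons per compound are dosed at 0.03-40 uM. Spontaneous firing is detected at 8x rms noise for 40 min before and after dosing at 37 C. The percent change in network-burst spike share is reported.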

[11] = CCTE_Shafer_MEA_acute_cross_correlation_area: CCTE's Neural Acute Assay for Area of Cross Correlation, Shafer Lab (AID 2284024);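 also: area under pooled inter-electrode spike cross-correlation near zero lag as percent change from own baseline; curves fitted for loss of cross-correlation area so actives lower synchrony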
Summary of the method: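 Extracellular recordings from cultured rat cortical neurons measure network synchrony as cross-correlation area; each well's post-compound value (0.03-40 uM, 40 min) is compared with its own 40 min baseline to give percent change.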

[12] = CCTE_Shafer_MEA_acute_cross_correlation_HWHM: CCTE's Neural Acute Assay for Cross Correlation at Half Width at Half Maximum, Shafer Lab (AID 2284026);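 also: percent change per well from pre-dose baseline in spike cross-correlogram half width; hits are a decrease in cross-correlogram half width relative to DMSO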
Summary of the method: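 Percent change in cross-correlogram half width at half maximum, narrower meaning more synchrony, was derived per well from paired 40-min recordings before and during exposure to 0.03-40 uM compound in rat cortical cultures at 37 C.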

[13] = CCTE_Shafer_MEA_acute_synchrony_index: CCTE's Neural Acute Assay for Synchrony, Shafer Lab (AID 2284027);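 also: fitted for loss of signal so actives lower synchrony relative to DMSO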
Summary of the method: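 Readout is percent change in the unitless network synchrony index (0 low, 1 high) between a 40-min baseline and a 40-min recording in compound. Cultures were primary rat cortical neurons on MEAs, treated at 0.03-40 uM on DIV 13 or 15.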

[14] = CCTE_Deisenroth_AIME_384WELL_CTox_Active: Cytotoxicity Assessment (CTOX) in CCTE's 384-well Estrogen Receptor Transactivation Assay with AIME metabolic competence (metabolism positive), Deisenroth Lab (AID 2284037; active = hit-call score of the fitted dose curve at least 0.9, where 1 is the maximum;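 also: activity means signal loss indicating cell death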)
Summary of the method: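 Chemicals pre-incubated 2 hours with alginate-immobilised phenobarbital/beta-naphthoflavone-induced male Sprague Dawley rat liver S9, then conditioned medium applied 24 hour to VM7Luc4E2 cells. Viability by fluorogenic protease substrate; 10-point series 0.002 - 200 uM.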

[15] = biological target: Estrogen receptor (Homo sapiens) (UniProt P03372); assay: CCTE_Deisenroth_AIME_384WELL_LUC_Active: CCTE's 384-well Estrogen Receptor Transactivation Assay with AIME metabolic competence (ERTA luciferase; metabolism positive), Deisenroth Lab (AID 2284030; active = hit-call score of the fitted dose curve at least 0.9, where 1 is the maximum)
Chain of Estrogen receptor (Homo sapiens) (P03372 whole entry, looked up): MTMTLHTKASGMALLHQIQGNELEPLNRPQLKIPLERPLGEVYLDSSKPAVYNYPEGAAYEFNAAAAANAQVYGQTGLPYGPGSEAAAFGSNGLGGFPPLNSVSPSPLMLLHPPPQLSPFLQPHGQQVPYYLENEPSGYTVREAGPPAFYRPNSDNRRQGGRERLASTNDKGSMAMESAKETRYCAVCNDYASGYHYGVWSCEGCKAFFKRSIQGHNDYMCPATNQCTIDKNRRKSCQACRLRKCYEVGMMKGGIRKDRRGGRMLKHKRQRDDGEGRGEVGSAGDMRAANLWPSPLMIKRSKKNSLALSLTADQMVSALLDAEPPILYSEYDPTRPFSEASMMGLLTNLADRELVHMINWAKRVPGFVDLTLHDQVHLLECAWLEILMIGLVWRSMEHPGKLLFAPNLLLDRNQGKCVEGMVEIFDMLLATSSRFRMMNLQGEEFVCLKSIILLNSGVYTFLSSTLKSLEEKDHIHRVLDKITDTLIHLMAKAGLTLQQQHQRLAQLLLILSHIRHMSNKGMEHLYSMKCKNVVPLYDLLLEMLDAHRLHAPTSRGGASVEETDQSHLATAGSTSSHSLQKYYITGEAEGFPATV
Summary of the method: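 Estrogenic luciferase signal in VM7Luc4E2 cells is measured at 24 hour, after chemicals have been preconditioned 2 hours with PB/BNF-induced rat hepatic S9 in alginate. Gain of signal is fitted relative to 17beta-estradiol, across 0.002 - 200 uM.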

[16] = CCTE_Shafer_MEA_dev_firing_rate_mean: CCTE's Neural Network Formation Assay for Mean Firing Rate, Shafer Lab (AID 2284031);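 also: AUC of well mean spike rate recorded on DIV 5 7 9 and 12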;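 as to AC50: curve fitted for loss of firing so AC50 reflects decreased mean firing rate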
Summary of the method: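 Rat primary cortical neurons were seeded on multielectrode arrays and treated from plating through day 12, with redosing at each feed. Spontaneous spiking was recorded four times; mean firing rate AUC was fitted downward against DMSO.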

[17] = CCTE_Shafer_MEA_dev_per_burst_spike_percent: CCTE's Neural Network Formation Assay for Percent of Spikes in a Burst, Shafer Lab (AID 2284032);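 as to AC50: fitted as a decrease in burst spike percentage below DMSO baseline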
Summary of the method: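 Rat primary cortical neurons on 16-electrode MEA wells, dosed from plating day 0 for 12 days with renewal on DIV 5 and 9; spikes-in-bursts percentage averaged over bursting electrodes, collapsed as AUC across days 5, 7, 9, 12; loss direction versus DMSO.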

[18] = CCTE_Deisenroth_AIME_96WELL_CTox_Active: Cytotoxicity Assessment (CTOX) in CCTE's 96-well Estrogen Receptor Transactivation Assay with AIME metabolic competence (metabolism positive), Deisenroth Lab (AID 2284028; active = hit-call score of the fitted dose curve at least 0.9, where 1 is the maximum)
Summary of the method: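 Chemicals (0.002–200 uM) were first incubated 2 h with alginate-immobilized phenobarbital/beta-naphthoflavone-induced male rat liver S9; conditioned medium then went onto VM7Luc4E2 cells for 24 h, with viability read by protease-substrate fluorescence, fitted bidirectionally.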

Measured: AC50

CC(O)CC(C)(C)O (configuration not stated)
not listed: [15] | [16] | [17] | [18]
inactive: all other assays above

O=c1[nH]sc2ccccc12
active: [5] 34.3 µM | [6] 20 µM | [10] 7.94 µM | [11] 0.0302 µM | [12] 32.6 µM | [13] 20 µM
not listed: [16] | [17] | [18]
inactive: all other assays above

O=C1O[C@H]([C@@H](O)CO)C(O)=C1O
not listed: [14] | [15] | [18]
inactive: all other assays above

CC1=CC(=O)/C(=C(/C)O)C(=O)O1
not listed: [1] | [14] | [15] | [16] | [17] | [18]
inactive: all other assays above

Cc1cc2c(cc1C(F)(F)F)N(C(=O)Nc1ccc(Oc3cccnc3C)nc1)CC2
not listed: [1] | [14] | [15] | [16] | [17] | [18]
inactive: all other assays above

Oc1ccccc1
inactive: [1] | [16] | [17] | [14]

Cc1ncc(CO)c(CO)c1O
inactive: [1] | [14]

CC/C(=C(/CC)c1ccc(O)cc1)c1ccc(O)cc1
inactive: [2] | [3] | [5] | [9] | [11]
active: [4] 6.76 µM | [6] 10.6 µM | [7] 35.4 µM | [8] 5.3 µM | [10] 10.5 µM | [12] 20 µM | [13] 10.2 µM | [16] 3.24 µM | [17] 15 µM

Clc1ccccc1C(c1ccccc1)(c1ccccc1)n1ccnc1
inactive: [3] | [5] | [8] | [11] | [16] | [17]
active: [2] 3.26 µM | [4] 5.84 µM | [6] 7.02 µM | [7] 9.25 µM | [9] 6.71 µM | [10] 5 µM | [12] 9.09 µM | [13] 6.8 µM

O=C(O)Cn1c(=O)n(Cc2ccc(Br)cc2F)c(=O)c2ccc(Cl)cc21
inactive: [15] | [14]

O=c1c(-c2ccc(O)cc2)coc2cc(O)cc(O)c12
inactive: [1] | [18]

Cc1ccc(C(C)C)cc1
inactive: [1] | [15] | [14]

CCCOC(=O)c1cc(O)c(O)c(O)c1
active: [15] 35.9 µM
inactive: [1] | [14]

CCCCCCCCCCCO
inactive: [1] | [15] | [14]

CCCCCCCCCC(=O)O
inactive: [1] | [14]
